Records with an inconclusive call do not appear. Calls of active or inactive are those of the source. The call rests on the fitted dose curve; in most records, active means well fitted inhibition curve with a large enough effect; inconclusive means small, poorly fitted or top-dose-only effect, or effect the other way; inactive means flat fitted curve, though single readings scatter.
molecular target: Ubiquitin carboxyl-terminal hydrolase 2 (Homo sapiens) (UniProt O75604); test: Ub-rhodamine 110 based assay for inhibitors Ubiquitin-specific Protease USP2a; conditions: USP2a Ub-rhodamine110 cleavage, fluorescence; series mostly up to 38.3 µM; activity change, negative = inhibition: at the top concentration; further: nearly all actives have a fitted effect of over 50% in size
Sequence (O75604 whole entry, looked up): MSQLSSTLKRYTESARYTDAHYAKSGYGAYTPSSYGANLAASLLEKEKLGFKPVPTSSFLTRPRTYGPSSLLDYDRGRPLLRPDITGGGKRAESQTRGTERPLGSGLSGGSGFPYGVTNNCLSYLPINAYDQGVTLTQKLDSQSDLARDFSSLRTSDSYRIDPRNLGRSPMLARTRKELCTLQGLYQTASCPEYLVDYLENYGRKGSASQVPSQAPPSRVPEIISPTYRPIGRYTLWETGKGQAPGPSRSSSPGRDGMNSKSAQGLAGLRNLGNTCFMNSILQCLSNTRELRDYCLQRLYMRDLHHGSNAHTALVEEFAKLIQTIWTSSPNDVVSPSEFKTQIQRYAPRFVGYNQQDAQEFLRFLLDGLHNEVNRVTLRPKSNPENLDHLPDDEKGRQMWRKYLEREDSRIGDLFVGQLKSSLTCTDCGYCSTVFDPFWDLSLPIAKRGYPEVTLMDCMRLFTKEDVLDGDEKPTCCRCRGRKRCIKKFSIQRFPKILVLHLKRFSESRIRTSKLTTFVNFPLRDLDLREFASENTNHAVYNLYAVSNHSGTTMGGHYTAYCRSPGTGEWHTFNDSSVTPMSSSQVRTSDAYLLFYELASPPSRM
Method in brief: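 Kinetic fluorescence (485/531 nm) read each minute over 7 min after adding Ub-Rhod110 (150 nM final) to USP2a (5 nM final). The enzyme had 30 min RT exposure to compounds beforehand in Tris pH 8.0 buffer with CaCl2, CHAPS and beta-ME.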
On the % scale 0 is the no-effect control and ±100 the full control effect; potency means the concentration at half of the fitted maximal effect.

Compound | activity change, negative = inhibition | Potency
C[C@H](CO)N1C[C@H](C)[C@@H](CN(C)S(=O)(=O)c2cn(C)cn2)Oc2ccc(NC(=O)Cn3cnnn3)cc2C1=O | -2.38% (inactive) | 
CC1=NN(c2ccc(C(=O)O)cc2)C(=O)/C1=C\c1ccc(OC(=O)c2cccs2)cc1 | -21.7% (inactive) | 
Cc1c(C(=O)Nc2ccc3c4c(cccc24)CC3)cccc1[N+](=O)[O-] | -18% (inactive) | 
O=C(Nc1cnn(Cc2ccccc2)c1)c1nc2ncccn2n1 | -2.39% (inactive) | 
CC(C)(C)[C@H]1COC(=O)[C@@H](Cc2ccc(F)cc2)C/C=C\C[C@@H](CC(=O)N[C@@H](CO)Cc2ccccc2)C(=O)N1 | 0.71% (inactive) | 
CC(C)(C)C1C=C(Sc2ccccc2)C(=O)O1 (centres undefined) | -0.787% (inactive) | 
CCn1nnnc1SCC(=O)Nc1cccc(C)n1 | 6.59% (inactive) | 
COc1cc2c(C(=O)N3CCN(c4cccc(Cl)c4)CC3)cn(CC(C)C)c(=O)c2cc1OC | 2.04% (inactive) | 
CC(C)(C)C1CCC(=NNC(=O)CN(c2ccccc2)S(C)(=O)=O)CC1 (centres undefined) | -13.3% (inactive) | 
Cc1ccc(C2=N/C(=C\c3c(C)nn(-c4ccccc4)c3N3CCCC3)C(=O)O2)cc1 | 20.2% (inactive) | 
Cc1cc(NC(=O)CN2C(=O)NC3(CCCCC3C)C2=O)no1 (centres undefined) | 4.44% (inactive) | 
CCCOC(=O)CCCCC1SCC(NC(=O)OC)C1NC(=O)OC (centres undefined) | 6.99% (inactive) | 
CCN(CC(=O)Nc1ccc(NC(C)=O)cc1)C(=O)c1ccc(N2CCC(C)CC2)c([N+](=O)[O-])c1 | -22% (inactive) | 
Cc1ccc(C2=NC(=O)/C(=C/c3cc(O)c(O)c(Br)c3)S2)cc1 |  | 1.58 µM (active)
O=C(NCCCN1CCCC1=O)c1cccc(N2CCCC2=O)c1 | 0.745% (inactive) | 
COCc1cc(C)nc(OCC(=O)N/N=C\c2cc(C)n(-c3cccc(C(F)(F)F)c3)c2C)c1C#N | -13.8% (inactive) | 
CC(C)CCn1c(CN2CCN(C(=O)c3ccco3)CC2)nc2c1c(=O)n(C)c(=O)n2C | 24.1% (inactive) | 
C=CC#CC[N+]1(CC#Cc2ccccc2)CCOCC1 | -18.5% (inactive) | 
COc1cc(-c2nc(-c3ccc4c(c3)-c3ccccc3S4(=O)=O)c(-c3ccccc3)[nH]2)cc(OC)c1O | -23% (inactive) | 
O=C(COC(=O)c1cc(-c2ccc(Cl)s2)nc2ccccc12)NCc1ccco1 |  | 11.2 µM (active)

Compound | activity change, negative = inhibition | Potency
CSc1ncccc1C(=O)OCC(=O)N1CCOCC1 | 17.7% (inactive) | 
N#CNC(=Nc1cccc(F)c1)SCc1cccc(F)c1 | -0.241% (inactive) | 
COc1ccccc1NC(=O)N1CCN(c2ccccn2)CC1 | -6.78% (inactive) | 
CCn1c(SCC(=O)NCCc2ccccc2)nnc1-c1cccs1 | -2.84% (inactive) | 
CC(C)(C)C1CCc2nc(NC(=O)Cc3cn4ccsc4n3)sc2C1 (centres undefined) | -15.6% (inactive) | 
O=S(=O)(c1ccccc1)N(CC1CO1)c1cc(Cl)ccc1Cl (centres undefined) | 1.25% (inactive) | 
CC(NC(=O)COc1ccccc1-c1ccccc1)c1ccccc1 (centres undefined) | -12.3% (inactive) | 
Cc1ccc(S(=O)(=O)N2[C@@H](c3ccc(C(C)(C)C)cc3)C(C(=O)O)=CC[C@H]2c2ccc(C(C)C)cc2)cc1 |  | 3.98 µM (active)
CSc1ccc(NC(=O)CSc2nc3[nH]c(=O)cc(O)c3s2)cc1 |  | 5.62 µM (active)
CCCOc1ccc(/C=C2\SC(=S)N(CC3CCCO3)C2=O)cc1 (centres undefined) | -7.91% (inactive) | 
CN(CC(=O)Nc1cccc2ccccc12)C(=O)c1ccc(NC(=O)CC#N)cc1 |  | 11.2 µM (active)
O=C(Cc1cccs1)Nc1ccc(S(=O)(=O)N2CCCCC2)cc1 |  | 7.94 µM (active)
O=C(COC(=O)c1ccc(F)c(S(=O)(=O)N2CCOCC2)c1)c1ccccc1 | -0.0271% (inactive) | 
CC(CN1CCCCC1)OC(=O)c1ccc(Cl)cc1 (centres undefined) | 1.02% (inactive) | 
Cc1cc(C(C)(C)CC(C)(C)C)ccc1OCCOCC[N+](C)(C)Cc1ccccc1 | -5.87% (inactive) | 
COc1ccc(NC(=O)CSc2nc3sc(C)cc3c(=O)n2C)c(OC)c1 | -14.9% (inactive) | 
CC1=C(C(=O)OC(C)C)C(C)C(C(=O)OC(C)C)=C(C)N1 | -4.29% (inactive) | 
C[C@](N)(Cc1ccc(O)c(O)c1)C(=O)O | -6.04% (inactive) | 
Cc1ccc(SCc2cc(=O)c3c(=O)n(-c4ccccc4)[nH]c3[nH]2)cc1 | -19% (inactive) | 

Reference: PubChem BioAssay AID493170 (National Center for Advancing Translational Sciences (NCATS), 2011)
